Activity calls are given as the source filed them.
Assays:
Albumin (Bos taurus) = Albumin (Bos taurus) (UniProt P02769); experiment: compounds binding labelled BSA control protein – biochemical, small-molecule microarray, Alexa647 label, 635/667 nm fluorescence, artefact control for SMM control protein annotation, profiling panel (AID 1118); settings: BSA-A647 binding, fluorescence 635 nm, higher = more signal;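 also: score merges 667 nm emission intensity and signal-to-noise per printed compound spot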
Albumin (Bos taurus), sequence (P02769 whole entry, looked up): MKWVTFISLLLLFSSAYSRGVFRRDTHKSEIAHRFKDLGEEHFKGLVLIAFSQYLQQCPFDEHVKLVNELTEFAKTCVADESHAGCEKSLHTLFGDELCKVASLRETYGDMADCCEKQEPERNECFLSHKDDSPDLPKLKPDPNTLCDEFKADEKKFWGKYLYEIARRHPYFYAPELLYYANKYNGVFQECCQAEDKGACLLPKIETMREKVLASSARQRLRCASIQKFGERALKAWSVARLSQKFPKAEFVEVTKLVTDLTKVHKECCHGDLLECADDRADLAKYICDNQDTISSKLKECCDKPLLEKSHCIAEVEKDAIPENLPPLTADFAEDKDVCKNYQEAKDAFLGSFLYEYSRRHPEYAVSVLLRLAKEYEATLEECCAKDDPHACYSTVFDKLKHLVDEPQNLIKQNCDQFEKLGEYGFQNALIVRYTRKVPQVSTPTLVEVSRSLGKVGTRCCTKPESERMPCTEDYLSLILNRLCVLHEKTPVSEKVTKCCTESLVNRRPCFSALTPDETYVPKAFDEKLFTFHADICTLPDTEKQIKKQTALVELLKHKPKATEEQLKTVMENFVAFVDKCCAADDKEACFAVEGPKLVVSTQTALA

[1] = probe aXIP binding to arrayed compounds – biochemical, NeuroSMM set, 635/667 nm fluorescence, primary screen (AID 1119); settings: small-molecule microarray, higher = more signal, called active from +8 up or from −8 down;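 also: probe is the protein aXip251-270 applied at 1 µg/mL to compound-printed slides; binding of probe to printed compounds measured as 667 nm fluorescence plus signal to noise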
[2] = probe aNOTCH3 binding on compound microarray – biochemical, small-molecule microarray, 635/667 nm fluorescence, primary screen (AID 1120); settings: higher = more signal;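 also: probe is a biotin-tagged antibody raised against NOTCH3 rather than NOTCH3 protein; score merges spot fluorescence near 667 nm with spot signal to noise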
[3] = probe aNOTCH2 binding on compound microarray – biochemical, small-molecule microarray, 635/667 nm fluorescence, primary screen (AID 1121); settings: higher = more signal;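 also: score merges feature fluorescence read at 667 nm with its signal to noise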
[4] = target: Carbonic anhydrase 2 (Homo sapiens) (UniProt P00918); experiment: compounds binding carbonic anhydrase 2 – biochemical, small-molecule microarray, Alexa647-labelled CAII, profiling panel (AID 1122); settings: CAII-A647 binding fluorescence, higher = more signal
[5] = COS7 lysate on small-molecule microarray, probe aHis, 635 nm (AID 1123); settings: COS7 cell lysate, fluorescence, higher = more signal;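 also: z-score combines 667nm fluorescence intensity with signal-to-noise per printed compound spot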
[6] = probe aLAP1 signal on lysate-treated microarray – cell lysate, small-molecule microarray, COS7 lysate, primary screen (AID 1124); settings: probe aLAP1, fluorescence, higher = more signal;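 also: lysate comes from COS7 cells expressing LAP1 and is applied at 0.3 µg/mL; score merges spot fluorescence near 667 nm with signal-to-noise over triplicate slides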
Sam68 (KHDRBS1) = experiment: compounds binding KHDRBS1 protein – biochemical, small-molecule microarray, 635 nm fluorescence, primary screen (AID 1125); settings: higher = more signal;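 also: score merges 667 nm channel intensity with signal to noise over triplicate slides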
[7] = test system: Chordin-like protein 2 (CHRDL2); experiment: compounds binding chordin-like 2 – biochemical, small-molecule microarray, 635 nm fluorescence, primary screen (AID 1126); settings: fluorescence 635 nm, higher = more signal;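 also: printed compound slides probed with Chrdl2 protein at 4 µg/mL for 1 h at 4 C; score merges 667 nm emission intensity with signal to noise over three replicate slides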
[8] = target: Concanavalin-A (Canavalia ensiformis) (UniProt P02866); experiment: compounds binding concanavalin A lectin – biochemical, small-molecule microarray, Alexa647 label, 635 nm, artefact control for SMM control protein annotation, primary screen (AID 1127); settings: ConA-A647 binding fluorescence, higher = more signal;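 also: z combines 667 nm emission intensity with signal-to-noise across three replicate slides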
Concanavalin-A (Canavalia ensiformis), sequence (P02866 whole entry, looked up): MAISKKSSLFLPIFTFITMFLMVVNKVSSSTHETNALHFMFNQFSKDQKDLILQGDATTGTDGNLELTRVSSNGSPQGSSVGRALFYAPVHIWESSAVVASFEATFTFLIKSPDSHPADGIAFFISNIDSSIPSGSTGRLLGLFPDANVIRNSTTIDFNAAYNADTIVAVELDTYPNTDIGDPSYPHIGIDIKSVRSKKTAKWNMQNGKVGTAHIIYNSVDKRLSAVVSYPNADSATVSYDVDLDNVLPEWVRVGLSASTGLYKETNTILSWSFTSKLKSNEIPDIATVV

[9] = compounds binding Alexa647 anti-His antibody – biochemical, small-molecule microarray, 635 nm fluorescence, artefact control for SMM control protein annotation, primary screen (AID 1128); settings: higher = more signal;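 also: score merges feature fluorescence with signal-to-noise for each printed compound spot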
[10] = test system: Human papillomavirus type 1a E7 protein (residues 1-88); experiment: HPV1a E7 small-molecule binders, primary screen, biochemical, small-molecule microarray, residues 1-88, 635 nm (AID 1129); settings: small-molecule microarray binding, fluorescence 635 nm; higher = more signal
[11] = target: Focal adhesion kinase 1 (Homo sapiens) (UniProt Q05397); experiment: PTK2 protein binding on printed compound slides – biochemical, small-molecule microarray, 635/667 nm fluorescence, BSA, DTT, primary screen (AID 1130); settings: 635 nm fluorescence, higher = more signal;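 also: composite of spot emission at 667 nm and signal to noise over triplicate slides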
Focal adhesion kinase 1 (Homo sapiens), sequence (Q05397 whole entry, looked up): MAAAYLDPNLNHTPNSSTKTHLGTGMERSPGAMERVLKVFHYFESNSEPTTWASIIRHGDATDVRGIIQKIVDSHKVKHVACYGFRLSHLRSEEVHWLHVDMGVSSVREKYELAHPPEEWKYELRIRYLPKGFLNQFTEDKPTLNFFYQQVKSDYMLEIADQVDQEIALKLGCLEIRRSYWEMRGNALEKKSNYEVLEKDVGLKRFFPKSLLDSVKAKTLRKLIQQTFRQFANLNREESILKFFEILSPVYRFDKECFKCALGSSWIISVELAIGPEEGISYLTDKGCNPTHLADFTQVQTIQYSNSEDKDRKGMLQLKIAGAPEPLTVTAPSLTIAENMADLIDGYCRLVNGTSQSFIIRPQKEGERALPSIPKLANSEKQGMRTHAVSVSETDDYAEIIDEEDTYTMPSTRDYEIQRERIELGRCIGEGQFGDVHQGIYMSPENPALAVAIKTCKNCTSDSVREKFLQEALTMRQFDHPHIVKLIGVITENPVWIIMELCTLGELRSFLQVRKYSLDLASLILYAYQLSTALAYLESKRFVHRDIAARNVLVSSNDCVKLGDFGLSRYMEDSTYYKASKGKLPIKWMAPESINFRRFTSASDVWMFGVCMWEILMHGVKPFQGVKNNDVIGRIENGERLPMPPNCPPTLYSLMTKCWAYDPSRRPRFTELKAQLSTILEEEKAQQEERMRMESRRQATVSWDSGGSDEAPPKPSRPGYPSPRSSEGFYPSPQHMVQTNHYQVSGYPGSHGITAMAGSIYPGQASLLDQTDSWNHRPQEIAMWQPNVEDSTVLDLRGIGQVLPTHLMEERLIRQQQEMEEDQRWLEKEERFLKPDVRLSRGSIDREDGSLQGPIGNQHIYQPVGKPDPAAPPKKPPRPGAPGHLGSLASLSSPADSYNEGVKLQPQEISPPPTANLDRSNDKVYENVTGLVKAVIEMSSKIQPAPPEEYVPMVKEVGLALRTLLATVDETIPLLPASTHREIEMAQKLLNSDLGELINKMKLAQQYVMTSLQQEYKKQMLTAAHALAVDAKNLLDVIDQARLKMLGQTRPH

[12] = test system: Fibrinogen (Alexa647-labelled); experiment: Alexa647-fibrinogen binding to printed small molecules – biochemical, small-molecule microarray, 635/667 nm fluorescence, artefact control for SMM control-protein annotation, profiling panel (AID 1131); settings: fibrinogen-A647 binding fluorescence, higher = more signal;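 also: z-score merges 667 nm fluorescence with per-spot signal-to-noise over triplicate slides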
[13] = target: Follistatin (Homo sapiens) (UniProt P19883); experiment: FST protein binding to printed compounds – biochemical, small-molecule microarray, 635/667 nm fluorescence, primary screen (AID 1132); settings: 635 nm fluorescence, higher = more signal
Follistatin (Homo sapiens), sequence (P19883 whole entry, looked up): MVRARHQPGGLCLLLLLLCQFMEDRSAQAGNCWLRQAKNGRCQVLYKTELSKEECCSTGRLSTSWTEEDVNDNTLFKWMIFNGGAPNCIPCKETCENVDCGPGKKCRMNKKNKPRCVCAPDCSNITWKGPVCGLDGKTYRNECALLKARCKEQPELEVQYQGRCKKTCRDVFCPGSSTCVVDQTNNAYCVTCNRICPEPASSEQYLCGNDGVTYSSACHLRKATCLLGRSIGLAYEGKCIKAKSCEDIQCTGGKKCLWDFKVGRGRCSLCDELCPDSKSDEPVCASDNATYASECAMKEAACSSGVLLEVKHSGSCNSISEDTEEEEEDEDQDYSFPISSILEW

[14] = target: Fibroblast growth factor 2 (Homo sapiens) (UniProt P09038); experiment: basic fibroblast growth factor binding to printed compounds – biochemical, small-molecule microarray, 635/667 nm fluorescence, primary screen (AID 1133); settings: FGF2, fluorescence 635/667, higher = more signal
Fibroblast growth factor 2 (Homo sapiens), sequence (P09038 whole entry, looked up): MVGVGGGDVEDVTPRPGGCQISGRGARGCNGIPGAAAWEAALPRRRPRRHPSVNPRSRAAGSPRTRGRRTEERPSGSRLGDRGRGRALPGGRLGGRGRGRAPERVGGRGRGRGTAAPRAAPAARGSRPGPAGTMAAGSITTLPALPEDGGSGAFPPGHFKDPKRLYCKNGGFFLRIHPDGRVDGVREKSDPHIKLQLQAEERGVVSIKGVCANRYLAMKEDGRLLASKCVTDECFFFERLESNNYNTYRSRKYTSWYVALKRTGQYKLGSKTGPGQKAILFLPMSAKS

[15] = JC-1 mitochondrial potential readout, lung cancer cells – cell-based, A549, JC-1 fluorescence, basal, 24 h, 100 nL, profiling panel (AID 1138); settings: higher = more signal;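 also: A549 lung adenocarcinoma cells under basal conditions with no added stimulus; test concentration not given here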
Lefty1 = Lefty1 protein binding to printed compounds – biochemical, small-molecule microarray, 635/667 nm fluorescence, primary screen (AID 1139); settings: fluorescence 635/667, higher = more signal
[16] = test system: wheat germ agglutinin (Triticum aestivum), Alexa647-labelled; experiment: Alexa647-WGA lectin binding to printed small molecules – biochemical, small-molecule microarray, 635/667 nm fluorescence, artefact control for SMM control-protein annotation, profiling panel (AID 1140); settings: WGA-A647 binding, 635 nm fluorescence, higher = more signal;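 also: score merges 667 nm feature emission with signal to noise over triplicate slides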
[17] = target: Luciferin 4-monooxygenase (Photinus pyralis) (UniProt P08659); experiment: inhibition of purified Photinus pyralis luciferase – biochemical, luminescence, purified enzyme, 2006 set, primary screen (AID 1141); settings: purified firefly luciferase, SteadyGlo luminescence, 30 min; higher = more signal, called active from +8 up or from −8 down;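 also: cell-free assay with purified firefly luciferase at 100 ng per well in PBS; test concentration not given here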
Luciferin 4-monooxygenase (Photinus pyralis), sequence (P08659 whole entry, looked up): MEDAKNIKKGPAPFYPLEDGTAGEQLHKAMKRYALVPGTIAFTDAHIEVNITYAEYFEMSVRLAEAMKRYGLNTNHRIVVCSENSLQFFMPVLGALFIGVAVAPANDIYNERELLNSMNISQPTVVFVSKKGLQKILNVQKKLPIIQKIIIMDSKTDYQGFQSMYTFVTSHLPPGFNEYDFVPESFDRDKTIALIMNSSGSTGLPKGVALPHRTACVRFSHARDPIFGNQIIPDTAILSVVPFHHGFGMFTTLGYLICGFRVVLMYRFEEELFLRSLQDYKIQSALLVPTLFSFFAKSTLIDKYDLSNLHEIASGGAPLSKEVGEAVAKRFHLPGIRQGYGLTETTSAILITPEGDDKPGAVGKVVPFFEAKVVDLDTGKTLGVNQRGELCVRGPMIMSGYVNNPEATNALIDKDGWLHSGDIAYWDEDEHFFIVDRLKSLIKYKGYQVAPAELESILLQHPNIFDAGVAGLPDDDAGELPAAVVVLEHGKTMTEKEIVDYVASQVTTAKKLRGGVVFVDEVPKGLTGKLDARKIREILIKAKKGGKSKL

SMILES | composite z-score (Albumin (Bos taurus)) | composite Z-score [1] | composite z-score [2] | composite z-score [3] | composite z-score [4] | composite z-score [5] | composite z-score [6] | composite z-score (Sam68 (KHDRBS1)) | composite z-score [7] | composite z-score [8] | composite z-score [9] | composite z-score [10] | composite z-score [11] | composite z-score [12] | composite z-score [13] | composite z-score [14] | z-score [15] | composite z-score (Lefty1) | composite z-score [16] | z-score [17]
COc1cc2c(cc1OC)CN(C(=O)[C@@H]1[C@H]3C(=O)O[C@H](c4ccccc4)[C@H](c4ccccc4)N3[C@H](c3ccccc3OCCO)[C@@]13C(=O)Nc1ccc(C#CC4(O)CCCCCC4)cc13)CC2 | 0.319 | 0.428 (inactive) | 0.0316 | -0.0859 | 0.527 | 1.48 | 0.829 | 1.3 | 0.334 | 1.13 | 1.57 | 1.17 | -0.0242 | 0.787 | 0.954 | 0.513 | -0.825 | 0.895 | 0.9 | -0.877 (inactive)
C[C@]12C(=O)N(CCCCCCO)[C@@H]3C(=O)N(c4ccc(Cl)cc4)CC=CC31O[C@@H]1/C=C\CCCOC(=O)C12 (stereo not given in full) | 0.377 | 1.82 (inactive) | -0.16 | -0.136 | 0.695 | 2.08 | -0.133 | 0.488 | -1.75 | -0.403 | 0.0039 | -0.401 | 0.657 | -2.42 | -0.448 | -1.12 | 0.846 | -0.408 | 0.608 | -1.64 (inactive)
Cc1c(NC(=O)/C(C#N)=C/C=C/c2ccc(N(C)C)cc2)c(=O)n(-c2ccccc2)n1C | 0.376 | 1.02 (inactive) | 0.308 | 0.292 | 0.456 | 2.54 | -0.154 | 1.22 | 0.568 | 1.1 | 1.61 | 1.18 | 0.0505 | 0.449 | 0.763 | 0.492 | 1.43 | 0.517 | 1.04 | -3.99 (inactive)
CC(=O)n1cc(C(O)C2C=CC3C(=O)N(c4ccccc4)C(=O)C3N2Nc2ccccc2)c2ccccc21 (stereo not given) | 0.408 | 0.197 (inactive) | 0.504 | 0.207 | 0.788 | 1.08 | 0.697 | 0.897 | 0.8 | 0.183 | 0.917 | 0.663 | 0.0901 | 0.735 | 1.36 | -0.379 | -0.282 | -0.137 | 1.27 | 0.252 (inactive)
C[C@]1(C(=O)NC2CC2)c2ccccc2C(=O)N(Cc2ccc(OC(F)(F)F)cc2)[C@H]1c1ccc(CO)cc1 | -0.85 | -0.0189 (inactive) | 0.0271 | 0.0049 | 0.37 | 0.209 | 0.0915 | 0.0003 | -1.14 | -0.698 | -0.725 | 0.722 | 0.576 | -0.796 | -0.239 | 0.0672 | 1 | -0.858 | -1.5 | 0.371 (inactive)
Cc1ccc(F)cc1S(=O)(=O)N[C@@H]1CCN(Cc2ccc(OC(C)C)cc2)C1 | 0.175 | -0.491 (inactive) | -0.201 | -0.154 | 0.359 | -0.453 | -0.182 | -0.649 | 0.504 | -1.41 | 0.111 | -1.37 | -0.425 | -0.907 | -0.235 | 0.47 | 1.14 | -0.177 | -1.28 | 0.0358 (inactive)
